# In PubChem BioAssay:
# Active and inactive are the calls of the source.
# Assays:
# [1] = system: Plasmodium falciparum Sir2 (PF13_0152, Sir2A); experiment: pfSir2 binders on small-molecule microarrays, primary screen, biochemical, small-molecule microarray, 635 nm fluorescence (AID 1098); details: small-molecule microarray binding, fluorescence 635 nm; higher = more signal;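 further: score merges spot fluorescence intensity with its signal-to-noise ratio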
# [2] = small-molecule microarray binders of probe aDKK1, primary screen, biochemical, biotinylated probe, 635/667 nm fluorescence (AID 1099); details: higher = more signal;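 further: score merges 667nm spot fluorescence with signal to noise across triplicate slides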
# [3] = small-molecule microarray binders of probe aCHRDL2, primary screen, biochemical, biotinylated probe, 635/667 nm fluorescence (AID 1100); details: higher = more signal
# [4] = splicing luciferase reporter signal modulators, primary screen, spliceosome inhibition project, cell-based, HEK293, splice +/- reporter (AID 1101); details: luminescence, 24 h, higher = more signal, called active from +8 up or from −8 down;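 further: HEK293 cells carrying a splicing-competent luciferase reporter gene; test concentration not given here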
# [5] = molecular target: Fibroblast growth factor 10 (Homo sapiens) (UniProt O15520); experiment: FGF10 binders on small-molecule microarrays, primary screen, biochemical, small-molecule microarray, 635 nm fluorescence (AID 1102); details: FGF10 binding, fluorescence 635 nm, higher = more signal
# Fibroblast growth factor 10 (Homo sapiens), sequence (O15520 whole entry, looked up): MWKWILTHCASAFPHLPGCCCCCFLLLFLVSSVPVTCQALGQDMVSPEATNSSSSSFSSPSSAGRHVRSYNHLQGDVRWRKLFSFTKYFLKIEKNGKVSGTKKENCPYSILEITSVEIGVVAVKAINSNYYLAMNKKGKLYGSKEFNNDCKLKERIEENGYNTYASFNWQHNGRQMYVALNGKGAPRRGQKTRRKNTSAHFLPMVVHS
# [6] = system: glycogen synthase kinase-3 (GSK3A per assay name; protocol says GSK3B); experiment: GSK3 binders on small-molecule microarrays, primary screen, biochemical, small-molecule microarray, 635 nm fluorescence, GSK3A (AID 1103); details: small-molecule microarray binding, fluorescence 635 nm; higher = more signal; further: the record names both GSK3A and GSK3B
# [7] = molecular target: Epidermal growth factor receptor (Homo sapiens) (UniProt P00533); experiment: EGFR binders on small-molecule microarrays, primary screen, biochemical, small-molecule microarray, 635 nm fluorescence (AID 1104); details: EGFR binding, higher = more signal;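 further: score merges 667 nm emission intensity with spot signal to noise over triplicate slides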
# Epidermal growth factor receptor (Homo sapiens), sequence (P00533 whole entry, looked up): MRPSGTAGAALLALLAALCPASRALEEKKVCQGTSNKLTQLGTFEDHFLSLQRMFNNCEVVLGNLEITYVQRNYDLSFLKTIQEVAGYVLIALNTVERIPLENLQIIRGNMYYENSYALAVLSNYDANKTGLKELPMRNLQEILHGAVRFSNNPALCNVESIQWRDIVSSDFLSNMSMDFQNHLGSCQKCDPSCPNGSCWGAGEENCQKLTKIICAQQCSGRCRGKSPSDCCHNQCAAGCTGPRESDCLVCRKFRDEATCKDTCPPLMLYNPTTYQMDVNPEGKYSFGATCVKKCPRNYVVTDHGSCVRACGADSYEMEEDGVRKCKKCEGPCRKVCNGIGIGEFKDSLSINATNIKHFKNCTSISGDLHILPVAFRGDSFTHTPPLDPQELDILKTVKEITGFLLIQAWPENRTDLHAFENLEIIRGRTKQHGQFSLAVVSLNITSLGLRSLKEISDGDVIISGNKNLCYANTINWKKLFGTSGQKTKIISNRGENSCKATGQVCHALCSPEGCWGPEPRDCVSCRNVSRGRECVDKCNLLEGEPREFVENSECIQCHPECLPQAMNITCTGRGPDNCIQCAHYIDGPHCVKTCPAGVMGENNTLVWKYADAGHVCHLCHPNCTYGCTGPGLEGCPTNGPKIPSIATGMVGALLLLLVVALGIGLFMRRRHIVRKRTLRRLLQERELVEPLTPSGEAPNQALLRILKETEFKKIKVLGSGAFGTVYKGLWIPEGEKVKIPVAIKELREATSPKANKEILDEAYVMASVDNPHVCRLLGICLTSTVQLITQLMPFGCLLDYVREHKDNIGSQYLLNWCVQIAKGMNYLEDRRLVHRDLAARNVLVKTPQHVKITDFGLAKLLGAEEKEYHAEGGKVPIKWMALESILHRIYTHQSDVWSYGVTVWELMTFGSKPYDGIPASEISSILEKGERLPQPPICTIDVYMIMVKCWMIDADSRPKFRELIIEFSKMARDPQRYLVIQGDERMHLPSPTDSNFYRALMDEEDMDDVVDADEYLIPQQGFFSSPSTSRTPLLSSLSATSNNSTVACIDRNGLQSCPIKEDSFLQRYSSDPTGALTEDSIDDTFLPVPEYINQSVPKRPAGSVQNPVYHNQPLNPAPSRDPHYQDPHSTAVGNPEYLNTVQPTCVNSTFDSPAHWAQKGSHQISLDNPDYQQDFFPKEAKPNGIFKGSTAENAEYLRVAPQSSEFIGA
# [8] = molecular target: Follistatin-related protein 3 (Homo sapiens) (UniProt O95633); experiment: FSTL3 binders on small-molecule microarrays, primary screen, biochemical, small-molecule microarray, 635 nm fluorescence (AID 1105); details: FSTL3 binding, higher = more signal;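 further: score merges emission near 667 nm and signal to noise per printed spot across three slides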
# Follistatin-related protein 3 (Homo sapiens), sequence (O95633 whole entry, looked up): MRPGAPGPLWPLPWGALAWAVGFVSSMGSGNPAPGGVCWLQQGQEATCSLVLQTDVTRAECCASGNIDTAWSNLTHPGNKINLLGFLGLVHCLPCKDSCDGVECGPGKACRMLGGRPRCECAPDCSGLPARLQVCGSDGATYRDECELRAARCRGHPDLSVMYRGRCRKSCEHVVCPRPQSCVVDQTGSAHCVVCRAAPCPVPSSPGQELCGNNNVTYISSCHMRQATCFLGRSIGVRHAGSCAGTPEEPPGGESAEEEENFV
# [9] = molecular target: Dickkopf-related protein 1 (Homo sapiens) (UniProt O94907); experiment: DKK1 binders on small-molecule microarrays, primary screen, biochemical, small-molecule microarray, 635 nm fluorescence scan (AID 1106); details: DKK1 binding, higher = more signal;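 further: score merges emission near 667 nm with signal to noise over three replicate slides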
# Dickkopf-related protein 1 (Homo sapiens), sequence (O94907 whole entry, looked up): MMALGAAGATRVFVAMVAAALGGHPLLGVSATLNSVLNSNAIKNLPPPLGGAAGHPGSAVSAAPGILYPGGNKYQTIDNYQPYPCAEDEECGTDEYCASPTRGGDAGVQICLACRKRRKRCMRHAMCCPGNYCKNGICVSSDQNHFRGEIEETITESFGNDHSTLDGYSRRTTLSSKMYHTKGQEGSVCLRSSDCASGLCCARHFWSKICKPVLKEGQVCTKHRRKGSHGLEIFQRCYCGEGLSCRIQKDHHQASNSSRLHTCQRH
# [10] = system: Inhibin beta A chain (activin A); experiment: INHBA (activin A) binders on microarrays, primary screen, biochemical, small-molecule microarray, 635 nm fluorescence scan (AID 1107); details: small-molecule microarray binding, higher = more signal;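 further: mouse activin A protein probed at 4.33 µg/mL on printed slides; score merges bound-protein fluorescence near 667 nm with spot signal-to-noise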
# [11] = system: Human papillomavirus type 1a protein E7 (residues 44-93); experiment: HPV1a E7 fragment binders on microarrays, primary screen, biochemical, small-molecule microarray, residues 44-93, 635 nm fluorescence (AID 1108); details: small-molecule microarray binding, fluorescence 635 nm; higher = more signal;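 further: E7 fragment applied at 1 µg/mL in TBST for 1 h at 4 C; score combines spot fluorescence with its signal to noise ratio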
# [12] = modulators of HCV replicon luciferase signal, primary screen, HCV replication inhibitor project, Huh7 cells, luciferase reporter (AID 1109); details: 48 h, higher = more signal;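 further: huh7 hepatoma cells harbouring a luciferase neomycin HCV replicon reporter; luciferase luminescence as measure of HCV replicon replication; test concentration not given here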
# [13] = molecular target: Left-right determination factor 2 (Homo sapiens) (UniProt O00292); experiment: LEFTY2 binders on small-molecule microarrays, primary screen, biochemical, small-molecule microarray, 635 nm fluorescence scan (AID 1110); details: LEFTY2 binding, higher = more signal
# Left-right determination factor 2 (Homo sapiens), sequence (O00292 whole entry, looked up): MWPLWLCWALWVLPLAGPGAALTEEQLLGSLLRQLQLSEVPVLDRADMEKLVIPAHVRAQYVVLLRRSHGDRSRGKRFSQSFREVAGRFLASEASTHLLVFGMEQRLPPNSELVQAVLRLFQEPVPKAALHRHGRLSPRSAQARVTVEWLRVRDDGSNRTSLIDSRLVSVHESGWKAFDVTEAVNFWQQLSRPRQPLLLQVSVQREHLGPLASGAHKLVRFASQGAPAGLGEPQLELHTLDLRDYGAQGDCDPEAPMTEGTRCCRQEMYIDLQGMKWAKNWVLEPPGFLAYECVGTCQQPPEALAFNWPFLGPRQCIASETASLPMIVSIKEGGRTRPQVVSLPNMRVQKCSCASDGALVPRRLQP
# [14] = molecular target: Calmodulin-1 (Homo sapiens) (UniProt P0DP23); experiment: CALM1 binders on microarrays, EGTA buffer, profiling panel, biochemical, small-molecule microarray, Cy5-labelled CALM1 (AID 1111); details: Cy5-CALM1 binding fluorescence, higher = more signal;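 further: labelled calmodulin applied in Tris saline Tween buffer holding calcium plus EGTA and DTT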
# [15] = molecular target: Calmodulin-1 (Homo sapiens) (UniProt P0DP23); experiment: calcium-bound CALM1 binders on microarrays, profiling panel, artefact control for SMM control-protein annotation, biochemical, small-molecule microarray, Cy5-labelled CALM1, plus calcium (AID 1112); details: Cy5-CALM1 binding fluorescence, higher = more signal;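 further: score merges spot fluorescence with signal to noise from triplicate slides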
# [16] = small-molecule microarray binders of probe aWnt5a, primary screen, biochemical, biotinylated probe, 635/667 nm fluorescence (AID 1113); details: higher = more signal;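 further: score merges 667 nm fluorescence intensity with signal-to-noise per printed feature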
# [17] = small-molecule microarray binders of probe aShh, primary screen, biochemical, biotinylated probe, 635/667 nm fluorescence (AID 1114); details: higher = more signal;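 further: probe is biotin-labelled aShh protein from a stem cell growth factor screen; measures binding of labelled protein to compounds printed on the slide; score merges feature fluorescence at 667 nm with signal-to-noise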
# [18] = small-molecule microarray binders of probe aNog, primary screen, biochemical, biotinylated probe, 635/667 nm fluorescence (AID 1115); details: higher = more signal;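 further: probe is biotinylated aNog protein used at 0.15 µg/mL for 1 h at 4 C; z-score combines 667 nm fluorescence of each spot with its signal to noise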
# [19] = molecular target: Torsin-1A-interacting protein 1 (Homo sapiens) (UniProt Q5JTV8); experiment: LAP1 binders from COS7 cell lysate, primary screen, small-molecule microarray, 635/667 nm fluorescence (AID 1116); details: COS7-hLAP1 lysate binding, 635 nm fluorescence, higher = more signal
# Torsin-1A-interacting protein 1 (Homo sapiens), sequence (Q5JTV8 whole entry, looked up): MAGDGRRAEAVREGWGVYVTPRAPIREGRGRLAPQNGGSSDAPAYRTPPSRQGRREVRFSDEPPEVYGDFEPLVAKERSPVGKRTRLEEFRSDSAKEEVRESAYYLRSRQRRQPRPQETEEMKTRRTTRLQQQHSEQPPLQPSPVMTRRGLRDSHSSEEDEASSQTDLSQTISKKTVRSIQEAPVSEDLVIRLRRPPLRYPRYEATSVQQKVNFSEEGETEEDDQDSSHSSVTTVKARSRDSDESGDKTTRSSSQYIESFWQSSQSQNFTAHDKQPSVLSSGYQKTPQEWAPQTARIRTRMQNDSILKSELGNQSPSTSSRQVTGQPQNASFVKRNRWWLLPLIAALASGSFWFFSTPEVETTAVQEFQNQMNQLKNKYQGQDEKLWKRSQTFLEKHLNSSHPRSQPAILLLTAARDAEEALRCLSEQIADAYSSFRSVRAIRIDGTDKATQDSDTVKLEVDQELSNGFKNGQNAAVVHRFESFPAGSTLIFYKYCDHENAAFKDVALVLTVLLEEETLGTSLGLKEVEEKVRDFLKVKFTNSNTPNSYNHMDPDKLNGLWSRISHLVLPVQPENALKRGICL
# [20] = molecular target: Alpha-bungarotoxin (Bungarus multicinctus) (UniProt P60615); experiment: alpha-bungarotoxin binders on microarray, profiling panel, artefact control for SMM control protein annotation, biochemical, small-molecule microarray, Alexa647 label, 635/667 nm fluorescence (AID 1117); details: alpha-BTX-A647 binding fluorescence, higher = more signal
# Alpha-bungarotoxin (Bungarus multicinctus), sequence (P60615 whole entry, looked up): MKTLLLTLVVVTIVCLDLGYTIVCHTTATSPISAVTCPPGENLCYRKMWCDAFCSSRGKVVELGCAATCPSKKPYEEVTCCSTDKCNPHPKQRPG
Compound,composite z-score [1],composite z-score [2],composite z-score [3],z-score [4],composite z-score [5],composite z-score [6],composite z-score [7],composite z-score [8],composite z-score [9],composite z-score [10],composite z-score [11],z-score [12],composite z-score [13],composite z-score [14],composite z-score [15],composite z-score [16],composite z-score [17],composite z-score [18],composite z-score [19],composite z-score [20]
Cc1ccc(F)cc1S(=O)(=O)N[C@@H]1CCN(Cc2ccc3c(c2)OCO3)C1,0.0014,-0.247,-0.289,-0.0924 (inactive),-0.24,-0.191,0.0122,-0.272,0.537,0.528,-0.28,-1.98,0.198,-0.786,-0.997,-0.176,-0.0626,-0.12,0.636,0.445
COc1ccc(CCNC(=O)[C@@]2(C)c3ccccc3C(=O)N(Cc3cc(C(F)(F)F)cc(C(F)(F)F)c3)[C@H]2c2ccc(CO)cc2)cc1,0.569,1.64,1.02,-0.926 (inactive),0.329,0.651,0.875,0.371,0.338,-0.307,1.28,-2.25,0.0779,1.33,-0.228,-0.152,-0.0669,0.242,0.548,-0.183
CCCC[C@H]1OB(O)C[C@H]2C1=C(COC)C[C@H]1C(=O)C=CC(=O)[C@H]12,0.351,-0.177,-0.461,0.635 (inactive),0.6,0.385,0.645,1.07,0.717,1.21,0.275,-1.33,0.594,-0.321,-0.728,-0.101,0.0062,-0.0344,-0.22,0.567
CC(C)CNC(=O)[C@@H]1c2ccccc2C(=O)N(C2Cc3ccccc3C2)[C@H]1c1ccc(CO)cc1,1.41,-0.0818,0.435,-0.179 (inactive),-0.127,-0.0545,-0.267,-0.192,-0.777,0.245,1.11,-0.235,-0.325,-0.588,-0.616,-0.101,-0.185,0.325,0.691,-0.205
CC(C)C[C@@H]1NC(=O)[C@H]2C[C@@H](C(=O)NCCCCCCNC(=O)CS)[C@@H](c3ccc(O)cc3)N2C1=O,1.47,-0.0603,-0.121,-0.0594 (inactive),1.13,1.25,1.08,1.03,0.868,-1.17,1.4,-1.13,0.719,1.56,0.858,-0.0718,-0.0362,-0.164,1.47,-0.827
CC(C)C[C@@H]1NC(=O)[C@@]23C(=O)N[C@@H](Cc4ccccc4)C2[C@H](C)[C@@]2(C)O[C@H]2C3/C=C/C/C=C\CNC(=O)[C@@H](CC(C)C)NC1=O (stereo not given in full),0.331,-0.299,-0.496,-0.958 (inactive),0.37,0.193,0.367,1.1,0.511,0.904,0.741,0.052,0.567,-0.475,-0.674,-0.101,-0.238,-0.35,0.403,0.322
